ELG1 DNA repair – inhibitors of ELG1-dependent DNA repair in HEK293T cells. HEK293T ELG1-luciferase reporter, luminescence, 16 h; DNA damage induced by 5-fluorouridine. Potency, µM (top dose mostly 46.1 µM), hits mostly inhibitors. 330,000 compounds, 2.3% hits. AID 504467; further: nearly all actives have a fitted effect of over 55% in size
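5-Fluorouridine DNA damage + compound/DMSO, 2,000 cells/well, 16 h, 37 °C/5% CO2. ONE-Glo, 30 min RT, luminescence. Readout = decrease in reporter signal.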
12-LOX inh – blocks human arachidonate 12S-lipoxygenase. P18054. purified 12hLO, xylenol orange hydroperoxide absorbance. Potency, µM (series often up to 108 µM), actives largely listed as inhibitors. 580,000 compounds, 1.1% hits
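Purified human 12hLO (150 nM final) in 25 mM Hepes, 0.01% Triton X-100, pH 7.0 was preincubated 15 min at room temperature with compound. Then 40 uM arachidonic acid was added, 30 min. Hydroperoxide was read by Fe-XO absorbance ratio 573/405 nm.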
VP16 counter – counter-screen for ROR gamma inhibitors: Gal4-VP16 reporter. Drosophila S2 Gal4-VP16 UAS-luciferase, luminescence, 20 h. Potency, µM (top dose mostly 53.6 µM), hits mostly inhibitors. 310,000 compounds, 3.5% hits. AID 2546;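 further: Gal4-VP16 expression switched on by copper sulfate through the metallothionein promoter; nearly all actives have a fitted effect of over 50% in size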
RORgamma inh – inhibitors of mouse ROR gamma transcriptional activity. P51450. Drosophila S2 Gal4-RORgamma UAS-luciferase reporter, 20 h. Potency, µM (doses to about 53.6 µM), actives largely listed as inhibitors. 310,000 compounds, 5.4% hits; further: nearly all actives have a fitted effect of over 60% in size
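Luminescence from a UAS-regulated Photinus luciferase reporter in stably transfected Drosophila Schneider cells is measured; decreased signal marks ROR gamma inhibition. Fusion expression is induced by 700 uM copper sulfate for 20 hr.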
DT40 TDP1 no CPT – qHTS for Inhibitors of human tyrosyl-DNA phosphodiesterase 1 (TDP1): qHTS in cells in absence of CPT; DT40 Tdp1-/- hTDP1 cells, no CPT, ATP luminescence, 48 h; Potency, µM (doses to about 46.2 µM), actives largely listed as inhibitors; 420,000 compounds, 15% hits; AID 686978, 2013; further: nearly all actives have a fitted effect of over 55% in size
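Chicken DT40 Tdp1-/- cells stably complemented with human TDP1 were seeded at 400 cells/well with DMSO in place of 20 nM camptothecin. After compound pinning, cells grew at least 48 hr at 37 °C; viability read by CellTiter-Glo luminescence.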
DT40 TDP1 CPT – growth inhibition of DT40 Tdp1-/-;hTDP1 cells with camptothecin (screen for TDP1 inhibitors). chicken DT40 Tdp1-/-;hTDP1 cells + 20 nM CPT, ATP luminescence, 48 h. Potency, µM (titrated, usually from 46.2 µM), hits mostly inhibitors. AID 686979. 420,000 compounds, 12% hits; further: nearly all actives have a fitted effect of over 55% in size
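Chicken DT40 Tdp1-/- cells complemented with human TDP1, 400 cells/well, exposed to compounds plus 20 nM camptothecin for at least 48 h at 37 C; viability read as ATP content by CellTiter-Glo luminescence.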
Numbers stand for hits; 0 = inactive; ? = inconclusive; - = no result shown. In the library only some 15% were active in any assay of this set; here they are far more common. The call rests on the fitted dose curve; in most records, active means well fitted curve in the direction sought with a large enough effect; inconclusive means small, poorly fitted or top-dose-only effect, or another doubt; inactive means no such curve, though single readings can be large; an effect the other way counts as inactive or inconclusive.

SMILES | ELG1 DNA repair | 12-LOX inh | VP16 counter | RORgamma inh | DT40 TDP1 no CPT | DT40 TDP1 CPT
CCNc1ncc(CN2CCCC(CCc3cccc(C(F)(F)F)c3)C2)cn1 (configuration not stated) | - | 0 | - | - | - | -
CC1(C(=O)NS(=O)(=O)C2CC2)CCCN(C(=O)c2cccc(Cl)c2)C1 (configuration not stated) | - | 0 | - | - | 1.5µM | 7.3µM
COc1cc(C(=O)Nc2ccc(S(=O)(=O)N(C)c3ccccc3)cc2)cc(OC)c1OC | ? | 0 | 0 | ? | ? | 16µM
Nc1c(Cl)ncnc1N/N=C/c1ccccn1 | ? | ? | 0.891µM | 0.398µM | 0.0206µM | 0.0184µM
O=C(Nc1cc(Cl)ccc1F)c1ccc(-n2cncn2)c([N+](=O)[O-])c1 | 0 | 0 | - | - | ? | 0
CCOc1ccccc1NC(=O)C(NC(=O)C1CCC(C)CC1)C(C)C (configuration not stated) | 0 | 0 | 0 | 0 | 0 | 0
O=S(=O)(c1ccc(OC(F)(F)F)cc1)N1CCN(Cc2ncc(-c3ccccc3)o2)CC1 | - | 0 | - | - | - | -
O=C(O)CSc1cc(NS(=O)(=O)c2cccc([N+](=O)[O-])c2)c2ccccc2c1O | 23µM | ? | ? | ? | 1.8µM | 2.3µM
O=C1C(Cl)=C(NCCCN2CCOCC2)C(=O)c2ccccc21 | - | ? | - | - | 13µM | 18µM
COc1ccc(NC(=O)[C@H]2CCC[C@H]2NC(=O)c2cnc(C)cn2)cc1 | - | 0 | - | - | - | -
C=CCn1c(N2CCN(c3ccccc3)CC2)nc2c1c(=O)[nH]c(=O)n2C | - | 0 | - | - | - | -
COc1ccc(CNC[C@H]2O[C@H](Cc3cc(-c4cccc(O)c4)on3)CC[C@@H]2O)cc1 | - | 0 | - | - | - | -
O=C1CN(C(=O)c2cccc(Br)c2)C(c2ccccc2)c2cc(Cl)ccc2N1 (configuration not stated) | - | ? | - | - | ? | 5.2µM
CCOc1cc(N2CCOCC2)c(OCC)cc1NC(=O)COC(=O)CCOc1ccc(C(C)(C)C)cc1 | 0 | 0 | - | - | ? | ?
Cc1csc(-c2nc3ccccc3n2C(C)c2nc3ccccc3[nH]2)c1 (configuration not stated) | - | 0 | - | - | ? | ?
CCOc1ccccc1N(CC)C(=O)Cn1ncc2c1-c1ccccc1OC2 | - | 0 | - | - | 16µM | 21µM
COc1ccccc1NC(=O)CC(=O)Nc1ccccc1OC | 0 | 0 | 0 | 0 | 0 | 0
Cc1ccc(S(=O)(=O)c2ccc([N+](=O)[O-])o2)cc1 | - | 0 | - | - | 0.18µM | 0.033µM
O=C(CSc1ccc(Cl)cc1)Nc1ccccc1N1CCN(C(=O)c2ccccc2)CC1 | ? | 0 | 0 | 0 | 18µM | 16µM
COc1ccc(OC)c(S(=O)(=O)NCC(c2ccc(F)cc2)N2CCN(C)CC2)c1 (configuration not stated) | ? | 0 | - | - | 0 | 0
O=c1c(Cl)c(N2CCN(c3ccccc3)CC2)cnn1C12CC3CC(CC(C3)C1)C2 | 0 | 0 | 0 | 0 | 23µM | 26µM
CC(C)(CO)CNC(=O)c1cnc2c(c1)N([S+](=O)([O-])c1cccnc1)CCC2 | - | 0 | - | - | - | -
CCOC(=O)C1CCCN(C(=O)c2cc(Nc3ccc(OC)cc3)nc3ccccc23)C1 (configuration not stated) | - | 0 | 0 | ? | 15µM | 21µM
COCCCNC(=O)Cc1c(C)c2ccc(OC)c(OC)c2oc1=O | - | 0 | - | - | - | -
CC1CCCCN1c1nc(-c2ccc(C(C)(C)C)cc2)nc2ccccc12 (configuration not stated) | - | 0 | - | - | ? | ?
COc1ccc(-c2cc(N3CCC(NC(=O)c4ccc(F)c(Cl)c4)C3)n[nH]2)cc1 (configuration not stated) | - | 0 | - | - | - | -
CCCCCCN1C[C@@H](n2cc(COC(=O)c3ccccc3)nn2)[C@H](O)C[C@@H]1c1ccc(C)cc1 | - | 0 | - | - | 12µM | 18µM
COc1ccc(N2CCN(C(=O)C(CC(C)C)NS(=O)(=O)c3ccc4nc(C)sc4c3)CC2)cc1 (configuration not stated) | - | 0 | - | - | 0 | 12µM
CC(C)c1ccc(C(=O)NCCc2c[nH]c3ccccc23)cc1 | - | 0 | - | - | - | -
